Growth data for eight compounds are collected here from PubChem BioAssay (NCI).

The panel holds about 83,000 compounds, 20% with a hit somewhere; the sample as a whole holds those more often.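 Each cell line was grown in a 96-well plate and treated with one concentration of compound for 48 hours. Values below 10 were considered active.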 A number with no mark means an inactive call. Activity calls are given as the source filed them.

Holding throughout (experiment): NCI-60 one-dose screen, 48 h (100 = growth as untreated, 0 = no growth, -100 = all killed)
One experiment deals with SK-MEL-2 melanoma. The settings on record: 10 µM unless noted.
The test system of another experiment is EKVX NSCLC. Particulars: 10 µM unless noted.
A further experiment concerns SN12C renal. Particulars: 10 µM unless noted.
The test system of a further experiment is UO-31 renal. Particulars: 10 µM unless noted.
A further experiment relates to TK-10 renal. Particulars: 10 µM unless noted.
A further experiment has as its system ACHN renal. The settings on record: 10 µM unless noted.
For a further experiment, the system named is CAKI-1 renal. The settings on record: 10 µM unless noted.
For the next experiment, the system named is A498 renal. Particulars: 10 µM unless noted.
The subject of another experiment is CCRF-CEM leukemia. Particulars: 10 µM unless noted.
Another experiment deals with MOLT-4 leukemia. The settings on record: 10 µM unless noted.
The next experiment relates to SR leukemia. Particulars: 10 µM unless noted.
The subject of another experiment is RPMI-8226 leukemia. The settings on record: 10 µM unless noted.
A further experiment relates to OVCAR-8 ovarian. The settings on record: 10 µM unless noted.
The subject of the next experiment is OVCAR-5 ovarian. The settings on record: 10 µM unless noted.
A further experiment relates to OVCAR-4 ovarian. Particulars: 10 µM unless noted.
In a further experiment the test system is SK-OV-3 ovarian. Particulars: 10 µM unless noted.
The next experiment concerns IGROV1 ovarian. Particulars: 10 µM unless noted.
Another experiment deals with OVCAR-3 ovarian. Particulars: 10 µM unless noted.
The subject of a further experiment is HS 578T breast. The settings on record: 10 µM.
Another experiment has as its system NCI/ADR-RES ovarian. Particulars: 10 µM unless noted.

Take `CCCCNCC(O)c1cc(-c2ccc(C(F)(F)F)cc2)nc(-c2ccc(C(F)(F)F)cc2)c1` (stereo not given): the growth with SK-MEL-2 melanoma is -67.1% (active); with EKVX NSCLC it was -61.8% (active); in the experiment with SN12C renal, -73.2% (active); in the experiment with UO-31 renal, -88.2% (active); in the experiment on TK-10 renal, -94.4% (active); with ACHN renal it was -71.6% (active). The growth in the experiment on CAKI-1 renal was -73% (active); in the experiment on A498 renal, -68.1% (active); with CCRF-CEM leukemia, -36.4% (active); in the experiment on MOLT-4 leukemia, -56.7% (active); with SR leukemia, -63.7% (active); in the experiment on RPMI-8226 leukemia, -49.9% (active). Moreover, the growth in the experiment with OVCAR-8 ovarian is -71.1% (active); in the experiment on OVCAR-5 ovarian, -74.9% (active); in the experiment on OVCAR-4 ovarian, -93.9% (active); with SK-OV-3 ovarian, -75.8% (active); in the experiment on IGROV1 ovarian it was -59.7% (active); in the experiment with OVCAR-3 ovarian it was -90.8% (active). The figures for the growth in the experiment with HS 578T breast and with NCI/ADR-RES ovarian were -57.8% (active) and -53.9% (active), respectively.
For the compound `CCOC(=O)C(Nc1ccccc1)C(=O)OCC`, the growth is 108% in the experiment on SK-MEL-2 melanoma; 108% in the experiment on EKVX NSCLC; 99.3% in the experiment on SN12C renal; 74.8% in the experiment on UO-31 renal; 107% in the experiment on TK-10 renal; 99.3% in the experiment on ACHN renal. Besides, the growth was 105% in the experiment with CAKI-1 renal; 126% in the experiment on A498 renal; 111% with CCRF-CEM leukemia; 83% with MOLT-4 leukemia; 106% with SR leukemia; 106% in the experiment on RPMI-8226 leukemia. The growth in the experiment on OVCAR-8 ovarian was 105%; with OVCAR-5 ovarian, 100%; with OVCAR-4 ovarian it was 93%; in the experiment with SK-OV-3 ovarian it was 105%; in the experiment on IGROV1 ovarian it was 92.3%; with OVCAR-3 ovarian it was 129%. Besides, the results for the growth with HS 578T breast and in the experiment with NCI/ADR-RES ovarian were 117% and 102%, respectively.
As for `COc1c(-c2cc(-c3ccc(C)o3)[nH]c(=O)n2)c(O)cc2occc12`, the growth is 69.6% in the experiment on SK-MEL-2 melanoma; 69.8% in the experiment with EKVX NSCLC; 63.6% in the experiment on SN12C renal; 71.5% in the experiment with UO-31 renal; 104% with TK-10 renal; 89.9% in the experiment with ACHN renal. Also, the growth was 63.8% in the experiment on CAKI-1 renal; 54.1% in the experiment with A498 renal; 77.8% in the experiment with CCRF-CEM leukemia; 41.1% in the experiment on MOLT-4 leukemia; 27.1% in the experiment on SR leukemia; 74.8% with RPMI-8226 leukemia. For the same compound, the growth in the experiment with OVCAR-8 ovarian was 73%; in the experiment with OVCAR-5 ovarian it was 99%; in the experiment with OVCAR-4 ovarian it was 72.4%; with SK-OV-3 ovarian it was 81.8%; in the experiment with IGROV1 ovarian it was 58.4%; in the experiment with OVCAR-3 ovarian, 32.9%. Also, the growth in the experiment on HS 578T breast was 54.5%; with NCI/ADR-RES ovarian it was 29.7%.
In the case of `COc1cccc(/C=N/N=C(N)N)c1`, the growth in the experiment with SK-MEL-2 melanoma is 107%; in the experiment with EKVX NSCLC it was 102%; in the experiment on SN12C renal, 95.2%; in the experiment with UO-31 renal, 82.6%; with TK-10 renal it was 113%; in the experiment on ACHN renal, 100%. The growth was 104% with CAKI-1 renal; 78% in the experiment with A498 renal; 108% in the experiment with CCRF-CEM leukemia; 115% in the experiment on MOLT-4 leukemia; 93% in the experiment with SR leukemia; 104% with RPMI-8226 leukemia. Besides, the growth with OVCAR-8 ovarian was 100%; in the experiment on OVCAR-5 ovarian, 89.7%; in the experiment on OVCAR-4 ovarian it was 91.5%; in the experiment with SK-OV-3 ovarian it was 111%; with IGROV1 ovarian it was 107%; in the experiment with OVCAR-3 ovarian, 105%. The growth was 113% with HS 578T breast and 103% in the experiment on NCI/ADR-RES ovarian.
As for `COCCCNCC(=O)Nc1c(C)cccc1C`, the growth is 112% with SK-MEL-2 melanoma; 104% with EKVX NSCLC; 104% with SN12C renal; 88.4% in the experiment on UO-31 renal; 113% in the experiment on TK-10 renal; 102% in the experiment on ACHN renal. Besides, the growth in the experiment with CAKI-1 renal is 105%; in the experiment on A498 renal, 110%; in the experiment with CCRF-CEM leukemia, 98.6%; in the experiment with MOLT-4 leukemia, 103%; in the experiment with SR leukemia, 100%; in the experiment with RPMI-8226 leukemia, 108%. For the same compound, the growth was 107% in the experiment with OVCAR-8 ovarian; 104% with OVCAR-5 ovarian; 111% in the experiment on OVCAR-4 ovarian; 112% with SK-OV-3 ovarian; 140% in the experiment with IGROV1 ovarian; 122% in the experiment on OVCAR-3 ovarian. The growth with HS 578T breast was 124%; in the experiment on NCI/ADR-RES ovarian, 105%.
`COc1ccc(-c2nn(-c3cccc(Cl)c3)cc2/C=C2\C(=N)N(c3ccccc3)N=C2N)cc1`: the growth in the experiment with SK-MEL-2 melanoma was 69.5%; with EKVX NSCLC it was 48.8%; with SN12C renal, 45.9%; in the experiment with UO-31 renal, 6.27% (active); in the experiment with TK-10 renal, 80.7%; in the experiment on ACHN renal, 20.7%. Moreover, the growth with CAKI-1 renal was -27.6% (active); in the experiment on A498 renal, 75.3%; in the experiment on CCRF-CEM leukemia, 12.3%; in the experiment on MOLT-4 leukemia, 6.35% (active); in the experiment with SR leukemia, 17.9%; in the experiment with RPMI-8226 leukemia, 47.3%. Moreover, the growth with OVCAR-8 ovarian is 42.3%; with OVCAR-5 ovarian, 39.8%; in the experiment with OVCAR-4 ovarian, 71.6%; in the experiment with SK-OV-3 ovarian, 91.3%; in the experiment on IGROV1 ovarian it was 27.9%; with OVCAR-3 ovarian, 38.8%. Moreover, the figures for the growth with HS 578T breast and in the experiment on NCI/ADR-RES ovarian were 82.1% and 34.7%, respectively.
For the compound `COc1cccc2nc(Nc3cccc(NC(=O)c4cc(N5CCOCC5)cc(C(F)(F)F)c4)c3)ccc12`, the growth with SK-MEL-2 melanoma is 79.4%; in the experiment with EKVX NSCLC it was 64%; in the experiment with SN12C renal it was 57%; in the experiment with UO-31 renal, 42.3%; with TK-10 renal, 65.9%; in the experiment on ACHN renal, 45.1%. Also, the growth in the experiment with CAKI-1 renal is 60.7%; with A498 renal, 99.4%; with CCRF-CEM leukemia, 48.9%; with MOLT-4 leukemia, 35.2%; in the experiment on SR leukemia it was 74.4%; with RPMI-8226 leukemia, 31.9%. In addition, the growth with OVCAR-8 ovarian was 52.2%; in the experiment on OVCAR-5 ovarian, 97.5%; in the experiment with OVCAR-4 ovarian it was 61.9%; with SK-OV-3 ovarian it was 88.9%; in the experiment on IGROV1 ovarian, 40.4%; with OVCAR-3 ovarian, 78%. Also, the figures for the growth in the experiment with HS 578T breast and in the experiment on NCI/ADR-RES ovarian were 67% and 59.7%, respectively.
Regarding `C#CC[C@@H]1C[C@]2(C)[C@H]3CC[C@@H]4[C@H]5C(C(=C)C)CC[C@]5(C(=O)NCCCCN)CC[C@@]4(C)[C@]3(C)CC[C@H]2C(C)(C)[C@H]1OC(C)=O` (stereo not given in full), the growth was 61% in the experiment on SK-MEL-2 melanoma; 90.1% with EKVX NSCLC; -82.9% (active) with SN12C renal; -97.1% (active) in the experiment with UO-31 renal; -92.9% (active) in the experiment with TK-10 renal; -98.3% (active) in the experiment with ACHN renal. The growth in the experiment with CAKI-1 renal was -98.8% (active); in the experiment with A498 renal it was 108%; in the experiment on CCRF-CEM leukemia it was -11% (active); in the experiment on MOLT-4 leukemia, -21.3% (active); in the experiment with SR leukemia it was -7.19% (active); in the experiment on RPMI-8226 leukemia it was -39.1% (active). Further, the growth in the experiment on OVCAR-8 ovarian is -47.5% (active); in the experiment on OVCAR-5 ovarian it was -87.3% (active); with OVCAR-4 ovarian it was -61.8% (active); in the experiment with SK-OV-3 ovarian, 111%; in the experiment with IGROV1 ovarian, -59% (active); in the experiment with OVCAR-3 ovarian it was -87.3% (active). In addition, the growth with HS 578T breast was -26.2% (active); in the experiment on NCI/ADR-RES ovarian, -53.4% (active).
